Measurements as given in PubChem BioAssay (EPA / NIEHS).
Inconclusive results are not listed. The source made the active and inactive calls. The calls were made as follows, unless noted: active = hit-call score of the fitted dose curve at least 0.9, where 1 is the maximum; inconclusive = response in the unintended direction; inactive = score below 0.9.

Assays:
[1] = target: Estrogen receptor beta (Homo sapiens) (UniProt Q92731); assay: OT_ER_ERbERb_1440: Odyssey Thera (OT) 24-hour HEK293T Protein-Complementation Assay for Estrogen Receptor-beta/-beta Homodimer (AID 2283380);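 also: fluorescence gain from ER beta LBD homodimer complementation read by laser scanning cytometry; scored as signal increase over DMSO baseline for both agonists and antagonists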
Procedure, shortened: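 Fluorescence increase, nuclear for agonists or whole-cell for antagonists, relative to DMSO vehicle, quantified by laser scanning cytometer after fixation and Draq5 staining. Readout from 24 h treatment of HEK293T cells carrying complementation-paired ER beta LBD (aa 310-547).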

[2] = target: Estrogen receptor (Homo sapiens) (UniProt P03372); assay: OT_ERa_GFPERaERE_0480: Odyssey Thera (OT) 8-hour HeLa Transcription Induction Assay for Estrogen Receptor (AID 2283381; active = hit-call score of the fitted dose curve at least 0.9, where 1 is the maximum; inactive = score below 0.9)
Procedure, shortened: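 HeLa cells dosed with compound and imaged by fluorescence microscopy at 8 h; GFP induction from an ERE reporter quantified by high-content image analysis and fitted as gain of signal against DMSO baseline.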

[3] = target: Estrogen receptor (Homo sapiens) (UniProt P03372); assay: OT_ERa_GFPERaERE_0120: Odyssey Thera (OT) 2-hour HeLa Transcription Induction Assay for Estrogen Receptor (AID 2283382)
Procedure, shortened: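 HeLa cells were dosed with test chemical and read 2 hours later for GFP-ERα/ERE-linked fluorescent protein induction by fluorescence microscopy. Gain-of-signal was fitted relative to DMSO baseline, quantified by high content image analysis.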

[4] = target: Retinoic acid receptor RXR-alpha (Homo sapiens) (UniProt P19793); assay: OT_NURR1_NURR1RXRa_0480: Odyssey Thera (OT) 8-hour HEK293T Protein Complementation Assay for Nurr1/retinoid X receptor (RXR) (AID 2283385)
Procedure, shortened: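 HEK293T cells expressing Nurr1 and RXRα fused to reporter fragments were dosed with compound for 8 hours. Complex formation was read as fluorescence intensity and analysed as gain of signal against DMSO as baseline.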

[5] = target: Retinoic acid receptor RXR-alpha (Homo sapiens) (UniProt P19793); assay: OT_NURR1_NURR1RXRa_1440: Odyssey Thera (OT) 24-hour HEK293T Protein Complementation Assay for Nurr1/retinoid X receptor (RXR) (AID 2283386)
Procedure, shortened: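 HEK293T cells were dosed with compound and read 24 h later by fluorescence intensity in a protein-fragment complementation format, where Nurr1–RXRα interaction reconstitutes a split reporter. Activity was fitted as gain of signal relative to DMSO baseline.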

[6] = target: Peroxisome proliferator-activated receptor gamma (Homo sapiens) (UniProt P37231); assay: OT_PPARg_PPARgSRC1_1440: Odyssey Thera (OT) 24-hour Protein-Complementation Assay for Peroxisome Proliferator-activated Receptor Gamma/ SRC-1 Co-activator (AID 2283388);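 also: nuclear to cytoplasmic ratio of reconstituted Venus YFP fluorescence in fixed imaged cells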
Procedure, shortened: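 Transient HEK293T, YFP fragments 1-158/159-239 (mutant IFP1/IFP2) fused to PPARg/SRC-1; 24 h dosing; fix 4% formaldehyde, Draq5; Opera imaging 488/635 nm; N/C ratio, gain vs DMSO.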

[7] = target: Peroxisome proliferator-activated receptor gamma (Homo sapiens) (UniProt P37231); assay: OT_PPARg_PPARgSRC1_0480: Odyssey Thera (OT) 8-hour Protein-Complementation Assay for Peroxisome Proliferator-activated Receptor Gamma / SRC-1 Co-activator (AID 2283387);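 also: nuclear to cytoplasmic split Venus YFP fluorescence ratio reporting PPARg SRC-1 interaction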
Procedure, shortened: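 Protein-fragment complementation of split Venus YFP reports PPARg/SRC-1 interaction in HEK293T (transfected 48 h before treatment), exposed 8 h. Readout: N/C fluorescence ratio at 488 nm from imaging, Draq5 for segmentation, positive fit relative to DMSO.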

[8] = CEETOX_H295R_11DCORT: CeeTox H295R High-throughput Steroidogenesis Assay for 11-Deoxycortisol (11DCORT) (AID 2283432; active = hit-call score of the fitted dose curve at least 0.9, where 1 is the maximum; inactive = score below 0.9;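 as to AC50: 11-deoxycortisol secreted into the medium measured by LC-MS/MS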); settings: actives raise or lower the signal
Procedure, shortened: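 Human adrenal H295R cells were prestimulated with 10 uM forskolin for 48 h, then exposed to test chemical (0.1% DMSO final) for 48 h. Medium 11-deoxycortisol was quantified by MTBE extraction and HPLC-MS/MS; bidirectional fitting relative to DMSO.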

[9] = CEETOX_H295R_OHPREG: CeeTox H295R High-throughput Steroidogenesis Assay for OH-Pregnenolone (OHPREG) (AID 2283434; active = hit-call score of the fitted dose curve at least 0.9, where 1 is the maximum; inactive = score below 0.9); settings: actives raise or lower the signal
Procedure, shortened: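 Hormone levels in spent medium were measured by tandem mass spectrometry following liquid-liquid extraction. Cells (H295R) had been forskolin-stimulated (10 uM, 48 h) before a 48 h chemical exposure at 0.1% DMSO, with activity fitted in both directions against DMSO.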

[10] = CEETOX_H295R_OHPROG: CeeTox H295R High-throughput Steroidogenesis Assay for OH-Progesterone (OHPROG) (AID 2283435; active = hit-call score of the fitted dose curve at least 0.9, where 1 is the maximum; inactive = score below 0.9); settings: actives raise or lower the signal
Procedure, shortened: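 H295R human adrenal cells were prestimulated 48 h with 10 uM forskolin, then exposed 48 h to test chemical (0.1% DMSO final). 17alpha-hydroxyprogesterone in medium was measured by HPLC-MS/MS after MTBE extraction; bidirectional fitting vs DMSO.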

[11] = CEETOX_H295R_CORTIC: CeeTox H295R High-throughput Steroidogenesis Assay for Corticosterone (CORTIC) (AID 2283437; active = hit-call score of the fitted dose curve at least 0.9, where 1 is the maximum; inactive = score below 0.9;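 also: corticosterone secreted into medium quantified by mass spectrometry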); settings: actives raise or lower the signal
Procedure, shortened: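 Corticosterone secreted into medium is measured by reverse-phase HPLC with tandem MS following liquid-liquid extraction. Cells are forskolin-stimulated (10 uM, 48 h) before 48 h test exposure; activity fitted in both directions against DMSO.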

[12] = CEETOX_H295R_CORTISOL: CeeTox H295R High-throughput Steroidogenesis Assay for Cortisol (AID 2283438; active = hit-call score of the fitted dose curve at least 0.9, where 1 is the maximum; inactive = score below 0.9;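 also: cortisol secreted into medium quantified by LC-MS/MS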); settings: actives raise or lower the signal
Procedure, shortened: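 H295R human adrenal cells were prestimulated 48 h with 10 uM forskolin, then exposed 48 h to test chemical (0.1% DMSO final). Medium cortisol was quantified by HPLC-MS/MS after MTBE extraction; bidirectional fitting relative to DMSO baseline.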

[13] = CEETOX_H295R_ESTRADIOL: CeeTox H295R High-throughput Steroidogenesis Assay for Estradiol (AID 2283440; active = hit-call score of the fitted dose curve at least 0.9, where 1 is the maximum; inactive = score below 0.9;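 also: estradiol secreted into medium quantified by LC-MS/MS after dansyl derivatisation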); settings: actives raise or lower the signal
Procedure, shortened: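 Following OECD 456 with minor changes, H295R cells received 10 uM forskolin for 48 h and then test chemical for 48 h. Hormone output was read by HPLC-MS/MS, with cytotoxic concentrations diluted until MTT viability reached ≥70%.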

[14] = CEETOX_H295R_ESTRONE: CeeTox H295R High-throughput Steroidogenesis Assay for Estrone (AID 2283441; active = hit-call score of the fitted dose curve at least 0.9, where 1 is the maximum; inactive = score below 0.9;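 also: estrone secreted into medium measured by LC-MS/MS after dansyl derivatization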); settings: actives raise or lower the signal
Procedure, shortened: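 H295R cells; 48 h forskolin (10 uM) prestimulation; 48 h compound exposure, 0.1% DMSO final. Medium estrone: MTBE extraction, dansyl derivatization, HPLC-MS/MS. Bidirectional fit vs DMSO.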

[15] = CEETOX_H295R_PROG: CeeTox H295R High-throughput Steroidogenesis Assay for Progesterone (PROG) (AID 2283442; active = hit-call score of the fitted dose curve at least 0.9, where 1 is the maximum; inactive = score below 0.9;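 as to AC50: human H295R adrenal cells primed with 10 µM forskolin before dosing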); settings: actives raise or lower the signal
Procedure, shortened: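 Adrenal H295R line, forskolin-stimulated (10 uM, 48 h) before dosing. 48 h exposure, 0.1% DMSO vehicle. Secreted progesterone by reverse-phase HPLC with ESI+ MS/MS quantification; DMSO-normalised bidirectional curve fit.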

[16] = target: Bile acid receptor (Homo sapiens) (UniProt Q96RI1); assay: OT_FXR_FXRSRC1_0480: Odyssey Thera (OT) 8-hour HEK293T Protein-Complementation Assay for Farnesoid X receptor/SRC-1 Co-activator (AID 2283383)
Procedure, shortened: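 HEK293T cells expressing FXR and SRC-1 fused to reporter fragments were dosed with compound for 8 h; fluorescence from the reconstituted reporter marked co-activator recruitment. Gain of signal was fitted against the DMSO baseline.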

[17] = read-out: Tumor necrosis factor receptor superfamily member 6 (Homo sapiens) (UniProt P25445); assay: LTEA_HepaRG_FAS: Life Technologies and Expression Analysis (LTEA) Assay for Fas cell surface death receptor (FAS) using HepaRG (AID 2283447; active = hit-call score of the fitted dose curve at least 0.9, where 1 is the maximum; inactive = score below 0.9); settings: mRNA level, 48 h; actives raise or lower the signal
Procedure, shortened: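 FAS transcript level was measured by TaqMan qRT-PCR against three housekeeping genes after 48 h chemical exposure. Cells were HepaRG, 0.5% DMSO vehicle, with a top concentration of 100 uM and half-log dilutions over eight points, in duplicate.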

Measured: AC50

Sequence of Peroxisome proliferator-activated receptor gamma (Homo sapiens) (P37231 whole entry, looked up, the tested form may be a part): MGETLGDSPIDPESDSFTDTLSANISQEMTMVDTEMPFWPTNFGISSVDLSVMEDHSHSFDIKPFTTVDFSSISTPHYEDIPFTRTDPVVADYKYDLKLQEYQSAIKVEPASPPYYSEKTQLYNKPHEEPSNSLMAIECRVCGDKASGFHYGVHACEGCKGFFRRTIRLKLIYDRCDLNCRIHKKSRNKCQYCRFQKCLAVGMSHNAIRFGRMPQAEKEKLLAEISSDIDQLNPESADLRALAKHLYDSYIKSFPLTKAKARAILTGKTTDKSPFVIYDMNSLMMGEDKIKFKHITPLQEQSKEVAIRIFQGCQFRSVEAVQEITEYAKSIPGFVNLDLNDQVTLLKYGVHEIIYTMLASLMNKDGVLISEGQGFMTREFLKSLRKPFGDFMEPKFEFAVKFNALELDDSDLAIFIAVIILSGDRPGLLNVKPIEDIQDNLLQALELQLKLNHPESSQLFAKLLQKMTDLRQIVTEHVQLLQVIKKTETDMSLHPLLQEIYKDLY
Sequence of Retinoic acid receptor RXR-alpha (Homo sapiens) (P19793 whole entry, looked up, the tested form may be a part): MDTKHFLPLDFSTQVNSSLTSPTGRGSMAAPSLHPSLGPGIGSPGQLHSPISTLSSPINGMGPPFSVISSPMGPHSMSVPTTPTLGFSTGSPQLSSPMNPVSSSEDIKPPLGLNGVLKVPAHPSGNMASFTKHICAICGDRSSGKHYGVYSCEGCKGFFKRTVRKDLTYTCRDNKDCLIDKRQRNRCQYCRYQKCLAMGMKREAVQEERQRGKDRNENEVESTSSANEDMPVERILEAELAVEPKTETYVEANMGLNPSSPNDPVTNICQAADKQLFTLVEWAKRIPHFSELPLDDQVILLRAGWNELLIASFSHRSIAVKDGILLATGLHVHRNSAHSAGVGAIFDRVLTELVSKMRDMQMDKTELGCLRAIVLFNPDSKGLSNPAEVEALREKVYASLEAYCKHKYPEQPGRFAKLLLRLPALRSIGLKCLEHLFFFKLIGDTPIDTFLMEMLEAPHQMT
Sequence of Estrogen receptor beta (Homo sapiens) (Q92731 whole entry, looked up, the tested form may be a part): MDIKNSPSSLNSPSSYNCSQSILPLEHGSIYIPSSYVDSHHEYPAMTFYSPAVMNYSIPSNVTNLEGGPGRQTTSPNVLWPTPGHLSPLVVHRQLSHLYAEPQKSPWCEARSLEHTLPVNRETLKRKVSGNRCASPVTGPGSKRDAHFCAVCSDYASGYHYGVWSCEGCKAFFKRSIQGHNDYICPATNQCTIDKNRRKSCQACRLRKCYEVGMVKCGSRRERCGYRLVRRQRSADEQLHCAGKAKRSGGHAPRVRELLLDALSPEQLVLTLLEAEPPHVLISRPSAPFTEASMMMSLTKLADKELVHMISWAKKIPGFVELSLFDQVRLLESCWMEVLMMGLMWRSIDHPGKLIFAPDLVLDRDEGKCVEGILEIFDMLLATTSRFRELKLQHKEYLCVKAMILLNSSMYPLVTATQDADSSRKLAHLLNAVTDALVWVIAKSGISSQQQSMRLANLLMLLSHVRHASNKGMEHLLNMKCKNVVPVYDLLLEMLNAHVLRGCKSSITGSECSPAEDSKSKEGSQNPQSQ
Sequence of Estrogen receptor (Homo sapiens) (P03372 whole entry, looked up): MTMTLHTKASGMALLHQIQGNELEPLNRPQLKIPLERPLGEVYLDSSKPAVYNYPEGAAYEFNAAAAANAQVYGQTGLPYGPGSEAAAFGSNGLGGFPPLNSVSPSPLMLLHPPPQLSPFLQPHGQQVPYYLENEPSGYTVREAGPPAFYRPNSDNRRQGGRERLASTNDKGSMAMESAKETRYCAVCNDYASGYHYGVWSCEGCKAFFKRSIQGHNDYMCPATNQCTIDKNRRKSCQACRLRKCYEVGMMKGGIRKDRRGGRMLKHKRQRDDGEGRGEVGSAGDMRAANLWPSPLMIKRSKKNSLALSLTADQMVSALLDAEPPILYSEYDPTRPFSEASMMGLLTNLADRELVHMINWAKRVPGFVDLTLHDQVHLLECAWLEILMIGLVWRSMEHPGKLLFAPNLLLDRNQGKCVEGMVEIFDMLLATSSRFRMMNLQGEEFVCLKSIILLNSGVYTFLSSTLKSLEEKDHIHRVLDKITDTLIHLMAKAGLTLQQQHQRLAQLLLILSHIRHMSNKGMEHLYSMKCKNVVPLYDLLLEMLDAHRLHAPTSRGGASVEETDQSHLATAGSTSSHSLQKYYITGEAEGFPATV
Sequence of Bile acid receptor (Homo sapiens) (Q96RI1 whole entry, looked up, the tested form may be a part): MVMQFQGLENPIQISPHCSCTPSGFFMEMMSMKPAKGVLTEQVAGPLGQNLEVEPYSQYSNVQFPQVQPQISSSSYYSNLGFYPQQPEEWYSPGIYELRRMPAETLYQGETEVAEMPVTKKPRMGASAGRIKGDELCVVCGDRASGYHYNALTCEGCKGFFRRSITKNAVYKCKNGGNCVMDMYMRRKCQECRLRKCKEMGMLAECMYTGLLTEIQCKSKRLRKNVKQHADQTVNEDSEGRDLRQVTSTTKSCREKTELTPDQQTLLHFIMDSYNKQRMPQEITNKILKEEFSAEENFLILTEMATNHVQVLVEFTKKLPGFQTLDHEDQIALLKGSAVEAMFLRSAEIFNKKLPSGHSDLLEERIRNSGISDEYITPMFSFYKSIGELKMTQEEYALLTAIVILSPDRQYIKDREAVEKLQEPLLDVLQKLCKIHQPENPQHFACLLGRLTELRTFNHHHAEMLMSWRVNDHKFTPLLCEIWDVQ

CC(=O)c1ccc(O)cc1
inactive: [1] | [2] | [3] | [4] | [5]

CCCC1CCC(=O)CC1
inactive: [1] | [2] | [3] | [4] | [5] | [6]

CCCCCCCCCCCCN1CCOCC1
active: [4] 73.6 µM | [5] 80.4 µM | [8] 0.559 µM | [9] 0.645 µM | [10] 1.86 µM | [15] 0.304 µM
not listed: [6] | [16] | [17]
inactive: all other assays above

CC(=O)OC/C=C(C)/C=C/C=C(C)/C=C/C1=C(C)CCCC1(C)C
active: [4] 27.5 µM
inactive: [1] | [2] | [3] | [5] | [7] | [6]

CCCCC(CC)COCCO (stereo unspecified)
inactive: [1] | [2] | [3] | [4] | [5]

CCCCCCCCCO
inactive: [1] | [2] | [3] | [16] | [4] | [5] | [6]

CCCCCCCCCCCCS
inactive: [1] | [2] | [3] | [7]
active: [4] 77.6 µM | [5] 93.7 µM

CCCc1ccc(O)cc1
active: [1] 46.5 µM | [11] 36.4 µM
not listed: [6] | [17]
inactive: all other assays above

CCC(=O)OC(C)(C)C1CC=C(C)CC1 (stereo unspecified)
inactive: [1] | [2] | [3] | [5] | [6]
active: [16] 83.9 µM

CCCCOCCOCCOCCO
inactive: [1] | [2] | [3] | [4] | [7] | [6]

C=CCCCCCCCCC(=O)OCC
inactive: [1] | [2] | [3] | [4] | [5] | [7] | [6]

COC(=O)c1ccc(C(=O)OC)cc1
inactive: [1] | [2] | [3] | [4] | [5] | [7] | [17]
